Bioassay records deposited in PubChem by National Center for Advancing Translational Sciences (NCATS).
This is a sample that favours compounds with a hit; in the whole collection about 12% have one here.
HP1b binding inh: HP1-beta chromodomain-methylated histone interaction inhibition | P83916 | AlphaScreen HP1-beta / biotin-H3K9me3 peptide binding | Potency, µM (highest dose often 114 µM), for the others: at the highest dose activity change, negative = inhibition, usual class: inhibitors | 0.56% of 390,000 active; further: nearly all actives have a fitted effect of over 70% in size
Target sequence (P83916 whole entry, looked up): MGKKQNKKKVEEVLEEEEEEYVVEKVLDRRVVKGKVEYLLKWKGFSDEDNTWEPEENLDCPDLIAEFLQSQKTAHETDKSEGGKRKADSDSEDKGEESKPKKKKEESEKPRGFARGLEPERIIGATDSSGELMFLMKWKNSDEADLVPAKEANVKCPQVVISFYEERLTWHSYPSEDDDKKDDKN
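AlphaScreen: HP1-beta (50 nM) preformed 30 min with biotin-H3(1-18)K9me3 peptide (50 nM) in PBS pH 7.4, 0.01% Tween-20. Compound added for 30 min at RT, then streptavidin donor/nickel chelate acceptor beads (10 ug/mL) for 30 min.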
L3MBTL1 block: blocks human L3MBTL1 | Q9Y468 | AlphaScreen L3MBTL1–H3K9me1 peptide binding | Potency, µM (highest dose often 57.1 µM), for inactives: at the top dose activity, negative = inhibition, hits mostly inhibitors | 0.66% of 230,000 active | AID 485360; further: on the % scale 0 is the no-effect control and ±100 the full control effect; nearly all actives have a fitted effect of over 60% in size
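Displacement of a biotinylated histone H3(1-15) peptide monomethylated at Lys9 (75 nM) from L3MBTL1 (50 nM) was measured by AlphaScreen after a 30 min room-temperature compound incubation; cefsulodin titration served as intraplate control.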
G9a block: inhibitors of human histone lysine methyltransferase G9a | G9a H3K9 monomethylation, AlphaScreen, 2 h | Q96KQ7 | 8.8% of 350,000 active | AID 504332 | Potency, µM (top dose mostly 102 µM), for inactives: at the highest dose activity, negative = inhibition, hits mostly inhibitors; further: on the % scale 0 is the no-effect control and ±100 the full control effect; nearly all actives have a fitted effect of over 75% in size
Target sequence (Q96KQ7 913-1193 limits assumed): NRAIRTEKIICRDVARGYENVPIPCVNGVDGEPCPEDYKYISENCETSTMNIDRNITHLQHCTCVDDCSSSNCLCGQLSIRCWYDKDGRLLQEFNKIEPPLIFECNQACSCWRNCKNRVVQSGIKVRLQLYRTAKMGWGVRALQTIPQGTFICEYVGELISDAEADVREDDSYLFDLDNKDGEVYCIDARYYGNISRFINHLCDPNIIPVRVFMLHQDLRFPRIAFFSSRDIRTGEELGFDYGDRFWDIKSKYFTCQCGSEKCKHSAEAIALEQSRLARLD
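AlphaScreen detection with an anti-monomethyl H3K9 antibody quantified product after a 2 h room-temperature reaction containing 500 nM biotinylated H3K9 peptide, 20 µM SAM and 20 nM enzyme, which had been preincubated 15 min with compound.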
Sfp PPTase inh: Sfp phosphopantetheinyl transferase inhibition; Potency, µM, inactives show largest response in the series, negative = inhibition, actives largely listed as inhibitors; Q9F4F7; 3.5% of 310,000 active; AID 1490; Biochemical Sfp PPTase activity, qHTS;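 further: the enzyme is Sfp with the accession as filed and its product quenches rhodamine fluorescence; 0% = enzyme reaction without inhibitor and -100% = no enzyme wells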
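Buffer: 50 mM Hepes-Na pH 7.6, 10 mM MgCl2, 0.01% Nonidet P-40, 0.01% BSA. Enzyme 15 nM, pre-exposed to compound 15 min; substrates then added and fluorescence change tracked over 30 min.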
JMJD2A Tudor inh: blocks the human JMJD2A Tudor domain | O75164 | AlphaScreen JMJD2A-Tudor / H3K4me3 peptide binding | Potency, µM (series often up to 114 µM), inactives show at the highest dose activity change, negative = inhibition, most hits filed as inhibitors | 4.4% of 390,000 active | AID 504339; further: on the % scale 0 is the no-effect control and ±100 the full control effect; nearly all actives have a fitted effect of over 50% in size
BAZ2B block: BAZ2B (human) inhibition. 4.4% of 360,000 active. AlphaScreen BAZ2B-H3K14Ac peptide displacement. Potency, µM (series often up to 114 µM), for the others: at the top dose activity change, negative = inhibition, actives largely listed as inhibitors. AID 504333. Q9UIF8; further: on the % scale 0 is the no-effect control and ±100 the full control effect; nearly all actives have a fitted effect of over 60% in size
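BAZ2B (50 nM) with biotin-H3(5-23)K14Ac peptide (50 nM) in PBS pH 7.4, 0.01% Tween-20, preformed 30 min, then compound 30 min at room temperature; top concentration 110uM. AlphaScreen streptavidin donor/nickel chelate acceptor beads (10 ug/mL final), 20 min dark, signal read.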
* hit, by the source's call; ? = inconclusive; . = no result shown; ! = not active in a repeat; [ ] = dose if it differs, or a comment. The call rests on the fitted dose curve; in most records, active means well fitted curve in the direction sought with a large enough effect; inconclusive means small, poorly fitted or top-dose-only effect, or another doubt; inactive means no such curve, though single readings can be large; an effect the other way counts as inactive or inconclusive. Potency means the concentration at half of the fitted maximal effect.

SMILES | HP1b binding inh | L3MBTL1 block | G9a block | Sfp PPTase inh | JMJD2A Tudor inh | BAZ2B block
CCOC(=O)C(Sc1nnc(-c2ccncc2)o1)C(C)=O (stereo unspecified) | 10% | 18% | 7.9µM* | -1% | ? | 3%
CCSCc1nnc(SCC(=O)c2ccc(OC)cc2)n1C | 2% | 6% | ? | -23% | 50µM* | 0%
O=C(CSc1nncs1)Nc1ccc2[nH]c(=O)[nH]c2c1 | 31% | 7% | 11µM* | . | -15% | 0%
Cc1ccc2c(c1)sc(C)[n+]2CCCS(=O)(=O)[O-] | 55% | . | ? | 1µM* | -18% | -37%
CCCc1sc(N)nc1-c1ccc(Cl)cc1 | -2% | -8% | 45µM* | 10% | -35% | -37%
Cc1cc(S(=O)(=O)NCCc2csc(-c3cccc(F)c3)n2)ccc1F | 21%[57 µM] | . | 11%[59 µM] | . | -2% | 24%
CC1(C)CC2CC(C)(CN2CC(O)c2ccccc2)C1 (stereo unspecified) | -25% | . | 22µM* | -13% | 5.6µM* | ?
CCOc1ccc(S(=O)(=O)NCC(=O)NC2CCCCC2)cc1 | 28% | 1% | 17%[59 µM] | . | 0% | -8%
CC(C)c1ccc(NC2(C#N)C(=O)Nc3ccccc32)cc1 (stereo unspecified) | 11% | -3% | 71µM* | 4% | ? | ?
COc1ccc(C2CC(=O)Nc3c2c(=O)[nH]c2nc4ccccc4n32)cc1 (stereo unspecified) | 36% | . | 13%[59 µM] | . | -1% | -5%
CC(C)(C)Cc1nnc(NS(=O)(=O)c2ccccc2)s1 | -1% | 5% | 79µM* | -3% | -13% | -19%
COC(=O)c1nn(C23CC4CC(CC(C4)C2)C3)c2c1C(=O)N(c1ccc(Br)cc1)C2=O | 4% | . | ? | 15% | -22% | -1%
O=C(NCCC(=O)N1CCN(c2ccccn2)CC1)c1ccc(Cl)cc1 | 26% | 2% | . | . | -3% | .
O=C1c2ccsc2SCCN1Cc1c(Cl)cccc1Cl | 7% | . | ? | -7% | -1% | 40%
CC[C@@H]1/C=C(\C)C[C@H](C)C[C@H](OC)[C@H]2O[C@@](O)(C(=O)C(=O)N3CCCC[C@H]3C(=O)O[C@H](/C(C)=C/[C@@H]3CC[C@H](Cl)[C@H](OC)C3)[C@H](C)[C@@H](O)CC1=O)[C@H](C)C[C@@H]2OC | . | . | -16%[12.7 µM] | 12% | . | .
N#Cc1ccc(-c2csc(NC3=NCCCCC3)n2)cc1 | 51% | -3% | -7%[59 µM] | -11% | -15% | -3%
O=C1Nc2ccccc2C1Cc1ccccn1 (stereo unspecified) | 1% | 0% | ? | -7% | 89µM* | ?
Cc1cccc(C)c1NC(=O)CN(C)C(=O)COc1cccc2c1OC(C)(C)C2 | 32% | -4% | ? | . | -5% | 1%
N#Cc1ccc(CN2CCC3(CC2)CCN(C(=O)c2ccncc2)CC3)cc1 | . | . | -3%[12.7 µM] | 40% | . | .
CCC(=O)OCCNc1cc(Sc2nc3ccccc3[nH]2)c2nonc2c1[N+](=O)[O-] | ? | -1% | 8.9µM* | 18µM* | 79µM* | -34%
CCC1CCC(N2CCN(c3ccccc3F)CC2)CC1 (stereo unspecified) | 8% | 0% | 5% | 5% | ? | -2%
Cc1cc(C)nc(SCNC(=O)c2ccc(Cl)cc2)n1 | 41% | . | 50µM* | 56µM* | ? | -10%
COCCNCc1cc(C)n(-c2cc(S(=O)(=O)N3CCOCC3)ccc2N2CCCC2)c1C | -37% | . | . | . | 5µM* | .
O=C(NCc1n[nH]c(=S)n1-c1ccc(F)cc1)c1ccco1 | 28% | . | 22µM* | -5% | 22µM* | -7%
O=C(CCC(=O)CCN1CCCCC1)CCN1CCCCC1 | ? | . | 13µM* | -4% | -12% | -3%
SMILES | HP1b binding inh | L3MBTL1 block | G9a block | Sfp PPTase inh | JMJD2A Tudor inh | BAZ2B block
Cc1cccc(OCC(=O)Nc2ccccc2N2CCCCC2)c1 | 191% | 32%[11.4 µM] | 54%[59 µM] | 1% | 67% | 52%
Cn1c(=O)c2ncn(CC(=O)NCCOc3ccc(C(C)(C)C)cc3)c2n(C)c1=O | 5% | 6% | 40µM* | -9% | -2% | 0%
COc1cccc(/C=C2\SC(=S)N(NC(=O)c3ccncc3)C2=O)c1 | 8% | 1% | -36% | 21% | -25% | -17%
Cc1cnc(CNc2ncncc2-c2c(C)noc2C)cn1 | . | . | -41%[0.501 µM] | -25% | . | .
C#CCOCCOCCOCCNc1nc(N2CCN(C(=O)Cn3cc(CCCN=C(N)N)nn3)CC2)nc(N2CCN(C(=O)[C@H](CCCCN)n3cc(CC(C)O)nn3)CC2)n1 (stereo partly specified) | 17% | 9% | 16%[2.33 µM] | . | -11% | 5%
COc1ccc(CNC(=O)C(C)n2c(=O)cc(C)c3c(C)nn(-c4ccccc4)c32)cc1 (stereo unspecified) | ? | . | 13%[59 µM] | . | -14% | -4%
Cc1cc(-n2c(C)cc(C(=O)CCl)c2C)no1 | 42% | -6% | 50µM* | 11% | -22% | .
COc1ccc(Nc2ccccc2NC(=O)c2ccccc2Br)cc1 | ? | . | ? | 7% | ? | ?
C[C@@H](CCc1ccc(O)cc1)NCCc1ccc(O)c(O)c1 | . | . | 1%[21.5 µM] | 56µM*! | . | .
Cc1ccc(Cn2nc(C)c(NC(=O)CSc3nc4c(c(C(F)(F)F)n3)CCc3ccccc3-4)c2C)cc1 | 21% | 10% | 13%[59 µM] | 10% | -9% | -7%
Cc1cccc(C)c1OCCCN1CCCC1 | ? | . | 10µM* | -15% | 2.5µM* | 50µM*
CCOC(=O)c1ccccc1NC(=O)COC(=O)c1cc([N+](=O)[O-])ccc1N1CCOCC1 | ? | -6% | ? | . | ? | -26%
CCc1nc2c(cnn2-c2ccc(Cl)cc2)c(=O)n1-c1ccc(OC)c(Cl)c1 | 25% | . | 3%[59 µM] | . | 2% | .
COc1ccc(N2CCN(CC(=O)Nc3ncc(C)s3)CC2)cc1 | 0% | . | 14%[2.33 µM] | -5% | -30% | -12%
CN(C)CCCNCCCCNC(=O)/C=N/O | 44% | 15% | 5%[2.33 µM] | -15% | 0% | 8%
c1ccc2[nH]c(SCc3cn4ccccc4n3)nc2c1 | 24% | 3% | 45µM* | 2% | -22% | -12%
COc1ccc(CN=Cc2[nH]c3ccc(Br)c(Cl)c3c2O)cc1 | ? | -9% | 4µM* | -17% | ? | 45µM*
O=C(CCCN1C(=O)/C(=C/c2ccccc2Cl)SC1=S)Nc1cccnc1 | -17% | . | -34% | 4% | 22µM* | ?
